Test results as given in PubChem BioAssay.
Several values for one entry are separate records, joined by “and”; a condition that tells them apart may be missing. Identical values can stand only once. Results filed as inconclusive are left out. Activity calls are given as the source filed them.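 The calls were made as follows, unless noted: active = normalized viability below 100% at a tested concentration; inactive = the rest.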

Experiments:
[1] = viability loss in pontine glioma line – cell-based, SU-DIPG-XVII, MIPE5.0, CellTiter-Glo, qHTS, dose response (AID 1347060; cut-off not given, nearly all actives have AC50 up to about 26 µM;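 as to AC50: cells exposed to compound for 48 hours before viability readout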); conditions: CellTiter-Glo ATP luminescence
[2] = viability loss in pontine glioma line – cell-based, SU-DIPG-XIII, MIPE4.0, CellTiter-Glo, qHTS, dose response (AID 1347061; cut-off not given, nearly all actives have AC50 up to about 37 µM;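 also: cells exposed to compound for 48 hours before readout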); conditions: CellTiter-Glo ATP luminescence
[3] = viability loss in pontine glioma line – cell-based, JHH-DIPG-1, MIPE4.0, CellTiter-Glo, qHTS, dose response (AID 1347062; cut-off not given, nearly all actives have AC50 up to about 27 µM;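 as to AC50: cells exposed to compound for two days before readout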); conditions: JHH-DIPG-1 viability, CellTiter-Glo ATP luminescence
[4] = viability loss in pontine glioma line – cell-based, SU-DIPG-IV, MIPE4.0, CellTiter-Glo, qHTS, dose response (AID 1347063; cut-off not given, nearly all actives have AC50 up to about 30 µM;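 also: compound exposure lasted 48 hours before the viability readout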); conditions: CellTiter-Glo ATP luminescence
[5] = viability loss in pontine glioma line – cell-based, SU-DIPG-XXV, MIPE5.0, CellTiter-Glo, qHTS, dose response (AID 1347065; cut-off not given, nearly all actives have AC50 up to about 26 µM;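 also: cells exposed to compound for 48 hours before ATP readout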); conditions: CellTiter-Glo ATP luminescence
[6] = growth inhibition of DIPG cells – cell-based, MIPE4.0 library, CellTiter-Glo luminescence, qHTS (AID 1347066; cut-off not given, nearly all actives have AC50 up to about 30 µM;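 also: cells exposed to compound for 48 hours before readout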); conditions: SU-DIPG-VI viability, CellTiter-Glo ATP luminescence
[7] = compounds altering HSF1 focus formation in cells – imaging, Selleck Cancer Library (AID 1347162; in the data active = plate-normalised HSF1 focus index below about 0.46); conditions: human cells, HSF1 nuclear foci imaging, at 10 µM; SSMD: measured here: HSF1 foci SSMD mean; cell count: measured here: cell number; plate-normalised HSF1 focus index: stronger effect = lower value
[8] = drug combination growth inhibition, ovarian cancer – cell-based, oncology-focused library, rucaparib conditional, profiling panel (AID 1508598); conditions: patient-derived ovarian cancer cells, CellTiter-Glo viability, 144 h, stronger effect = lower value
[9] = JHH-DIPG-1 glioma cell viability, MIPE5.0 library, CellTiter-Glo luminescence, qHTS (AID 1347067; cut-off not given, nearly all actives have AC50 up to about 26 µM;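 also: cells exposed to compound for 48 hours before readout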); conditions: JHH-DIPG-1 glioma viability, CellTiter-Glo ATP luminescence
[10] = growth inhibition of DIPG cells – cell-based, MIPE5.0 library, qHTS (AID 1347068; cut-off not given, nearly all actives have IC50 up to about 30 µM); conditions: SU-DIPG-XXV viability
[11] = viability loss with induced miR-34 in A549 – imaging, A549 dox-inducible miR-34, nuclei and caspase counts, primary screen (AID 1347080;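 active = compounds whose cell count with miR-34 switched on is under 0.7 times the count with it off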); conditions: A549 miR-34 inducible, Hoechst nuclei count, 48 h
[12] = MELAS cybrid and Rieske KO viability enhancers – cell-based, MELAS cybrids, Rieske KO mouse fibroblasts, CellTiter-Glo, primary screen (AID 1508586;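 active = mean z-score across replicates of 1.96 or higher in either the MELAS or the Rieske mutant cell line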;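 also: z relative to plate mean and SD of compound and empty wells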); conditions: low glucose
[13] = at 0.000305 µM, OCI-C5x cells, with rucaparib 10 µM, 100% = cells with rucaparib alone
[14] = at 0.000305 µM, OCI-C5x cells, without rucaparib
[15] = at 0.000305 µM, OCI-P5x cells, with rucaparib 20 µM, 100% = cells with rucaparib alone
[16] = at 0.000305 µM, OCI-P5x cells, without rucaparib
[17] = at 0.00122 µM, OCI-C5x cells, with rucaparib 10 µM, 100% = cells with rucaparib alone
[18] = at 0.00122 µM, OCI-C5x cells, without rucaparib
[19] = at 0.00122 µM, OCI-P5x cells, with rucaparib 20 µM, 100% = cells with rucaparib alone
[20] = at 0.00122 µM, OCI-P5x cells, without rucaparib
[21] = at 0.00488 µM, OCI-C5x cells, with rucaparib 10 µM, 100% = cells with rucaparib alone
[22] = at 0.00488 µM, OCI-C5x cells, without rucaparib
[23] = at 0.00488 µM, OCI-P5x cells, with rucaparib 20 µM, 100% = cells with rucaparib alone
[24] = at 0.00488 µM, OCI-P5x cells, without rucaparib
[25] = at 0.0195 µM, OCI-C5x cells, with rucaparib 10 µM, 100% = cells with rucaparib alone
[26] = at 0.0195 µM, OCI-C5x cells, without rucaparib
[27] = at 0.0195 µM, OCI-P5x cells, with rucaparib 20 µM, 100% = cells with rucaparib alone
[28] = at 0.0195 µM, OCI-P5x cells, without rucaparib
[29] = at 0.0781 µM, OCI-C5x cells, with rucaparib 10 µM, 100% = cells with rucaparib alone
[30] = at 0.0781 µM, OCI-C5x cells, without rucaparib
[31] = at 0.0781 µM, OCI-P5x cells, with rucaparib 20 µM, 100% = cells with rucaparib alone
[32] = at 0.0781 µM, OCI-P5x cells, without rucaparib
[33] = at 0.313 µM, OCI-C5x cells, with rucaparib 10 µM, 100% = cells with rucaparib alone
[34] = at 0.313 µM, OCI-C5x cells, without rucaparib
[35] = at 0.313 µM, OCI-P5x cells, with rucaparib 20 µM, 100% = cells with rucaparib alone
[36] = at 0.313 µM, OCI-P5x cells, without rucaparib
[37] = at 1.25 µM, OCI-C5x cells, with rucaparib 10 µM, 100% = cells with rucaparib alone
[38] = at 1.25 µM, OCI-C5x cells, without rucaparib
[39] = at 1.25 µM, OCI-P5x cells, with rucaparib 20 µM, 100% = cells with rucaparib alone
[40] = at 1.25 µM, OCI-P5x cells, without rucaparib
[41] = at 5 µM, OCI-C5x cells, with rucaparib 10 µM, 100% = cells with rucaparib alone
[42] = at 5 µM, OCI-C5x cells, without rucaparib
[43] = at 5 µM, OCI-P5x cells, with rucaparib 20 µM, 100% = cells with rucaparib alone
[44] = at 5 µM, OCI-P5x cells, without rucaparib
[45] = stronger effect = lower value, cell number ratio, induced over uninduced
[46] = measured here: relative caspase fold change +Dox/-Dox
[47] = measured here: total cells with miR-34 induction, stronger effect = lower value
[48] = measured here: total cells without miR-34 induction
[49] = MELAS cybrid survival, CellTiter-Glo 48 h, stronger effect = higher value
[50] = Rieske KO mouse fibroblast survival, CellTiter-Glo 72 h

CCN1CCN(Cc2ccc(-c3cc4c(N[C@H](C)c5ccccc5)ncnc4[nH]3)cc2)CC1
inactive: plate-normalised HSF1 focus index [7] 1.06 | viability [8, 13] 113% | viability [8, 14] 121% | viability [8, 16] 117% | viability [8, 17] 110% | viability [8, 18] 123% | viability [8, 20] 120% | viability [8, 21] 110% | viability [8, 22] 127% | viability [8, 23] 108% | viability [8, 24] 118% | viability [8, 25] 109% | viability [8, 26] 124% | viability [8, 28] 115% | viability [8, 29] 106% | viability [8, 30] 129% | viability [8, 31] 102% | viability [8, 32] 123% | viability [8, 33] 119% | viability [8, 34] 146% | viability [8, 36] 112% | viability [8, 38] 114% | viability [8, 40] 118% | viability [8, 42] 117% | viability [8, 44] 105%
active: AC50 [1] 14.8 µM | AC50 [2] 5.26 µM | AC50 [3] 13.2 µM | AC50 [4] 0.0469 µM | AC50 [5] 18.6 µM | AC50 [6] 23.5 µM | viability [8, 15] 97.2% | viability [8, 19] 100% | viability [8, 27] 98% | viability [8, 35] 98.7% | viability [8, 37] 96.1% | viability [8, 39] 90.3% | viability [8, 41] 70.8% | viability [8, 43] 64.4%
1.68: SSMD [7]
7280: cell count [7]

O=C(Nc1cccc(Nc2ncc(Br)c(NCCc3cnc[nH]3)n2)c1)N1CCCC1
active: AC50 [1] 4.17 µM | AC50 [2] 16.6 µM | AC50 [3] 16.6 µM | AC50 [4] 16.6 µM | AC50 [5] 1.66 µM | AC50 [6] 14.8 µM | AC50 [9] 3.72 µM
inactive: outcome [10] | fold change [11, 45] 0.952 | z-score [12, 49] -0.631
0.914: fold change [11, 46]
2540: cell count [11, 48]
2420: cell count [11, 47]
0.495: z-score [12, 50]

OC[C@H]1OC(O)C[C@@H](O)[C@@H]1O (stereo partly specified)
inactive: outcome [1] | outcome [2] | outcome [3] | outcome [4] | outcome [5] | outcome [6] | outcome [9] | outcome [10]

C=C(c1ccc(C(=O)O)cc1)c1cc2c(cc1C)C(C)(C)CCC2(C)C
inactive: outcome [2] | outcome [3] | outcome [4] | outcome [6] | outcome [10] | fold change [11, 45] 0.951 and 0.85 | z-score [12, 49] 0.149 and 0.79 | viability [8, 13] 115% | viability [8, 14] 109% | viability [8, 16] 106% | viability [8, 17] 116% | viability [8, 18] 109% | viability [8, 20] 111% | viability [8, 21] 112% | viability [8, 22] 120% | viability [8, 23] 108% | viability [8, 24] 120% | viability [8, 25] 108% | viability [8, 26] 119% | viability [8, 27] 113% | viability [8, 28] 124% | viability [8, 29] 106% | viability [8, 30] 106% | viability [8, 31] 112% | viability [8, 32] 125% | viability [8, 33] 103% | viability [8, 34] 122% | viability [8, 35] 115% | viability [8, 36] 130% | viability [8, 38] 122% | viability [8, 39] 117% | viability [8, 40] 126% | viability [8, 41] 101% | viability [8, 42] 128% | viability [8, 43] 116% | viability [8, 44] 125%
6410 and 6330: cell count [11, 47]
active: AC50 [1] 23.5 µM | AC50 [5] 0.118 µM | viability [8, 15] 90.9% | viability [8, 19] 96% | viability [8, 37] 98%
1.39 and 1.44: fold change [11, 46]
0.712 and -0.251: z-score [12, 50]
6740 and 7440: cell count [11, 48]

CC(=O)N[C@H]1[C@H](O[C@@H]2c3ccc(c(Cl)c3)Oc3cc4cc(c3O[C@@H]3O[C@H](CO)[C@@H](O)[C@H](O)[C@H]3NC(=O)CCCCCCCC(C)C)Oc3ccc(cc3Cl)C[C@H]3NC(=O)[C@H](N)c5ccc(O)c(c5)Oc5cc(O)cc(c5)[C@H](NC3=O)C(=O)N[C@H]4C(=O)N[C@H]3C(=O)N[C@@H]2C(=O)N[C@@H](C(=O)O)c2cc(O)cc(O[C@H]4O[C@H](CO)[C@@H](O)[C@H](O)[C@@H]4O)c2-c2cc3ccc2O)O[C@H](CO)[C@@H](O)[C@@H]1O
inactive: outcome [1] | outcome [2] | outcome [3] | outcome [4] | outcome [5] | outcome [6] | outcome [9] | outcome [10]

O=C(O)c1ccc(Nc2ncc3c(n2)-c2ccc(Cl)cc2C(c2c(F)cccc2F)=NC3)cc1
0.65: z-score [12, 50]
2190: cell count [11, 48]
2100: cell count [11, 47]
0.787: fold change [11, 46]
active: AC50 [1] 4.17 µM | AC50 [5] 0.372 µM | AC50 [9] 16.6 µM
inactive: outcome [2] | outcome [3] | outcome [4] | outcome [6] | fold change [11, 45] 0.96 | z-score [12, 49] -0.524

COc1cc2c(cc1-c1c(C)noc1C)ncc1[nH]c(=O)n([C@H](C)c3ccccn3)c12
active: AC50 [2] 10.5 µM | AC50 [3] 23.5 µM | AC50 [4] 13.2 µM | AC50 [6] 4.18 µM
inactive: outcome [1] | outcome [9] | outcome [10]
